This is an account of results in PubChem BioAssay AID1851 (National Center for Advancing Translational Sciences (NCATS), 2009).

The structures appear in SMILES notation. Values joined by “and” are separate entries in the source; they are usually repeats but may differ in a detail not shown here. Equal entries are not always repeated. In all, about 16,000 compounds went through this assay and about 5,800 (36%) were called active. Inconclusive results (about 23%) are left out. Calls follow the shape of the dose curve; as a rule, active = well fitted curve in the direction sought with a large enough effect; inconclusive = small, poorly fitted or top-dose-only effect, or effect the other way; inactive = no such curve, though single readings can be large or run the other way. The list shows a part of the results. Some structures have more than one record in an assay (separate samples or runs), and their calls can disagree.
% is scaled to controls: 0 for no effect and ±100 for the full control effect.

This experiment deals with Cytochrome P450 2C19 (Homo sapiens) (UniProt P33261). Put plainly: Cytochrome panel assay with activity outcomes. The conditions noted are these: recombinant CYP, pro-luciferin dealkylation, luminescence, p450-cyp2c19; series mostly up to 57.1 µM.
Cytochrome P450 2C19 (Homo sapiens), sequence (P33261 whole entry, looked up): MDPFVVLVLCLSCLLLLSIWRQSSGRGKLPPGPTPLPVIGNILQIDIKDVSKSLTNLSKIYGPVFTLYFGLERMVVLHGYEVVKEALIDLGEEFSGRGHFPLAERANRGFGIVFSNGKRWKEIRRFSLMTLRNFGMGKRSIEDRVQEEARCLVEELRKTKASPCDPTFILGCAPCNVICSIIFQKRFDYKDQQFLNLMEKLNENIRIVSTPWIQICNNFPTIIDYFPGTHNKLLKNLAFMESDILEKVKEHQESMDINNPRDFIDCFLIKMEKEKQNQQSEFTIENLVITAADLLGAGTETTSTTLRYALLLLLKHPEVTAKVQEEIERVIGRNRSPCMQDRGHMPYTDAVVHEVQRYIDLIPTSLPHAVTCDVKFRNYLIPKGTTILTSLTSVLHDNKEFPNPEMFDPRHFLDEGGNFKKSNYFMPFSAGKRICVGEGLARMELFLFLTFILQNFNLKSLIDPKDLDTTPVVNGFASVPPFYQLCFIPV
In the case of `Cc1cc2nc(SCCOC(=O)Nc3ccc(Cl)cc3)nc(C)c2cc1C`, the AC50 was 0.794 µM (active).

As for `CC(C)Cn1c(C(C)C)nc([N+](=O)[O-])c1S(=O)(=O)c1ccc(F)cc1`, the AC50 was 5.01 µM (active).

`CC(=O)NC(Cc1ccc(F)cc1)C(=O)O` (centres undefined): the AC50 entry is “inactive”.

As to `O=C(O)c1ccccc1C(=O)Nc1ccc(S(=O)(=O)Nc2nccs2)cc1`, the AC50 result was “inactive”.

Take `O=C(c1cccc(F)c1)N1CCC2(CC1)CN(Cc1ccccc1)C2`: the AC50 entry is “inactive”.

Regarding `COCCn1c(=O)c(-c2cc(F)cc(F)c2)nc2cnc(Oc3cccc(Cl)c3)nc21`, the AC50 entry is “inactive”.

Take `COc1ccc(NC(=O)N2CC3(CCN(C(=O)c4cccn4C)CC3)C2)cc1`: the AC50 entry was “inactive”.

On to `CC(=O)NCCNc1cc(-c2ccccc2CN(C)C)ncn1`, for which the AC50 entry is “inactive”.

`Cc1ccc(C)c(-n2c(CNC(=O)c3ccco3)nnc2SCC(=O)N2CCc3ccccc32)c1`: the AC50 result is “inactive”.

`O=C(c1cnn(-c2ccccc2)c1)c1ccc2ccccc2c1O`: the AC50 was 5.62 µM (active).

For the molecule `CCNC(=S)NNC(=O)CCn1c2ccccc2c2ccccc21`, the half-maximal activity concentration (AC50) is 5.01 µM (active).

Regarding `CCOc1cc(/C=C2\C(=O)N(Cc3ccc(C)cc3)C(C)=C2C(=O)OC)ccc1O`, the AC50 is 3.98 µM (active).

`CCC(=O)N(Cc1ccco1)c1nc(-c2ccccc2)cs1`: the AC50 is 5.62 µM (active).

Turning to `O=C(Oc1ccc(C(=S)N2CCOCC2)cc1Br)c1cc(Cl)ccc1Cl`, the AC50 entry was “inactive”.

In the case of `NNS(=O)(=O)c1cc(C(=O)O)cc(C(=O)O)c1`, the activity, negative = inhibition is -25.2% [at 11.4 µM] (inactive).

For `CCCCCC(=O)O[C@H](CC(=O)O)C[N+](C)(C)C`, the AC50 result was “inactive”.

With `COc1cccc(NS(=O)(=O)c2ccc3[nH]cc(C(=O)NCCN4CCOCC4)c(=O)c3c2)c1`, the AC50 was 22.4 µM (active).

On to `O=C(N[C@@H](c1ccccc1)[C@@H]1C[C@H]1C(=O)O)OCc1ccccc1`, for which the AC50 entry was “inactive”.

Take `Cc1cc(O)c(-c2cc(O)c(C)cc2O)cc1O`: the AC50 was 0.794 µM (active).

Consider `C[C@@H](Cc1cccc(C(F)(F)F)c1)NCCOC(=O)c1ccccc1`, for which the activity, negative = inhibition was -54.8% [at 25.6 µM] (inactive).

On to `O=S(=O)(c1ccccc1)N1CCC[C@@]2(CCN(C(c3ccccc3)c3ccccc3)C2)C1`, for which the AC50 entry was “inactive”.

Consider `CC(C)(C)Cn1nc(-c2ccc(Cl)cc2)c2c(N)ncnc21`, for which the AC50 result was “inactive”.

On to `O=C(c1cccc(F)c1)N1CCC2(CC1)CN(c1cccc(-c3ccccc3)c1)C2`, for which the AC50 result was “inactive”.

As to `Cc1ccc(-c2c(C#N)c(N)n(-c3ccccc3)c(=O)c2C#N)cc1`, the AC50 entry is “inactive”.

Take `COC(=O)[C@@]1(Cc2ccc(OC)cc2)[C@H]2c3cc(C(=O)N4CCCC4)n(CCCNc4ncc(C(F)(F)F)cc4Cl)c3C[C@H]2CN1C(=O)c1ccccc1`: the AC50 is 3.16 µM (active).

With `O=C(O)c1nnsc1-c1csnn1`, the activity, negative = inhibition is -19.5% [at 11.4 µM] (inactive).

In the case of `O=C(CSc1ccc(Cl)cc1)Nc1cccc(-c2nc3ncccc3o2)c1`, the AC50 is 8.91 µM (active).

For the molecule `CN1C(=O)CC[C@@H]1c1cccnc1`, the AC50 entry is “inactive”.

As for `O=C1Nc2ccc([N+](=O)[O-])cc2C1(O)N1CCCCCC1` (centres undefined), the AC50 was 10 µM (active).

In the case of `COc1ccc(C(=O)c2ccc(OC)c(OC)c2)cc1OC`, the AC50 is 2.82 µM (active).

For the molecule `O=C(c1cnccn1)N1CCC[C@@]2(CCN(c3ccncc3)C2)C1`, the AC50 entry was “inactive”.

Regarding `CNc1ccc(Br)cc(C(=O)/C=C/c2ccc3c(c2)OCO3)c1=O`, the AC50 is 1.78 µM (active).

With `C/C(=N\NC(=O)Cc1ccc(Cl)cc1)c1ccccn1`, the AC50 was 5.01 µM (active).

On to `CSC(=N)N`, for which the AC50 result was “inactive and 631 nM (active)”.

Consider `Clc1ccccc1CSc1nnc(/C=C/c2ccccc2)o1`, for which the AC50 was 6.31 µM (active).

As to `O=C(NC(NCc1ccccc1)C(Cl)(Cl)Cl)c1cccnc1` (centres undefined), the AC50 was 4.47 µM (active).

In the case of `COc1ccc(-n2c(=O)c(-c3cccs3)nc3cnc(N4CCOCC4)nc32)cc1`, the AC50 result was “inactive”.

As to `N#C/C(=C/c1ccc(N2CCCC2)c([N+](=O)[O-])c1)c1nc2ccccc2[nH]1`, the AC50 is 1.26 µM (active).

With `Cc1cc(C(=O)N/N=C/c2cccc(OC(=O)c3ccco3)c2)n[nH]1`, the AC50 is 25.1 µM (active).

With `CSc1ccc(Cl)c(C(=O)NCCOc2cc(C)ccc2C(C)C)c1`, the half-maximal activity concentration (AC50) was 5.01 µM (active).

`COc1ccc2[nH]cc(CCNc3ncncc3-c3ccccc3C)c2c1`: the AC50 was 0.0501 µM (active).

As for `O=c1c(-c2cc(F)cc(F)c2)nc2cnc(N3CCOCC3)nc2n1-c1ccccc1`, the AC50 entry is “inactive”.

In the case of `COc1cccc([C@H](O)Cn2cc(-c3cccc(CON=C(C)C)c3)nn2)c1`, the activity, negative = inhibition is -19.8% [at 11.4 µM] (inactive).

Turning to `CC(=O)N1CCC(=O)N(C(C)C)c2ccccc21`, the AC50 result is “inactive”.

Regarding `COc1ccccc1CNc1ncnc2ccc(-c3ccccc3OC)cc12`, the AC50 is 3.16 µM (active).

With `COc1ccc(CNc2cc(-c3ccccc3CN(C)C)ncn2)c(OC)c1`, the AC50 result was “inactive”.

As for `COc1ccc(-n2cnnc2)cc1`, the AC50 result is “inactive”.

Take `COc1ccc(C(=O)Nc2cc(Cl)ccc2OC(=O)c2ccc(OC)cc2)cc1`: the AC50 was 3.55 µM (active).

For the molecule `CN(CCc1ccccn1)c1ccc2c(c1)C(=O)c1ccccc1-2`, the AC50 is 2.51 µM (active).

Regarding `CCn1c(SCC(=O)Nc2ccccc2C(=O)OC)nnc1-c1ccc(N)cc1`, the AC50 is 0.178 µM (active).

Regarding `c1cncc(-c2nc(N3CCNCC3)c3ccccc3n2)c1`, the AC50 entry is “inactive”.

Consider `COc1cc(-c2ccc(=O)[nH]n2)ccc1OC(F)F`, for which the activity, negative = inhibition is -35% [at 25.6 µM] (inactive).

Take `Cc1ccc(Oc2ccccc2/C=C2\SC(=O)N(C)C2=O)cc1`: the AC50 was 6.31 µM (active).

`O=C(c1ccco1)N1CCC2(CCCN(Cc3ccccc3)C2)CC1`: the AC50 result was “inactive”.

Take `N#Cc1cccc(NC(=O)N2CC[C@@]3(CCCN(C(=O)c4ccncc4)C3)C2)c1`: the AC50 result is “inactive”.

For `COc1cc(OC)cc(C(=O)Nc2ccccc2C(=O)N2CCCC2)c1`, the AC50 was 28.2 µM (active).

For `Clc1cccc(Oc2cnc3ccccc3n2)c1`, the AC50 is 3.55 µM (active).

Regarding `COc1ccc([N+](=O)[O-])cc1N(CC(O)CN(CC(C)C)CC(C)C)S(=O)(=O)c1ccccc1` (centres undefined), the AC50 was 6.31 µM (active).

`Nc1ncnc2c1nc(-c1ccccc1)n2[C@H]1O[C@@H](CO)[C@@H](O)[C@H]1O`: the activity, negative = inhibition is -0.591% [at 11.4 µM] (inactive).

Turning to `Cc1c(C#N)c(=O)oc2ccc3ccccc3c12`, the AC50 result was “inactive”.

Consider `Cc1ccc(S(=O)(=O)N[C@H]2COC(=O)[C@@H](C)COC(=O)[C@H](C)NC(=O)C/C=C\[C@H]2C)cc1`, for which the activity, negative = inhibition is 9.82% [at 11.4 µM] (inactive).

For the molecule `CCCCSCc1nc2nc(Cl)c(Cl)nc2[nH]1`, the AC50 was 2 µM (active).

As for `CC1CCC(NC(=O)CC(C)(C)Cc2nc3ccccc3c(=O)[nH]2)CC1` (centres undefined), the AC50 was 6.31 µM (active).

Consider `CN1CCN(c2ncc3nc(-c4cccs4)c(=O)n(C[C@H]4CCCO4)c3n2)CC1`, for which the AC50 result was “inactive”.

`COc1ccc(COC(=O)N/N=C2/C[C@@H](O)[C@@H](O)[C@@H]3[C@@H]4C(=O)N([C@@H](C)c5ccccc5)C(=O)[C@H]4CC[C@@H]23)cc1`: the activity, negative = inhibition was -25.8% [at 11.4 µM] (inactive).

With `COc1cc(CN2CCCCC2)cc2cc(C(=O)O)c(=O)oc12`, the activity, negative = inhibition was 21% [at 11.4 µM] (inactive).

In the case of `N#CC(c1ccccc1F)(c1ncc(C(F)(F)F)cc1Cl)N1CCOCC1` (centres undefined), the AC50 was 11.2 µM (active).

Take `CCOC(=O)n1c(=O)n(Cc2c(Cl)cccc2Cl)c2ccccc21`: the AC50 was 2 µM (active).

On to `O=C(/C=C\c1ccc(O)c(O)c1)O[C@@H]1C[C@](O)(C(=O)O)C[C@@H](O)[C@@H]1O`, for which the activity, negative = inhibition was 5.78% [at 25.6 µM] (inactive).

For `CCOc1cc(CN2CCN(c3ccc(C(C)=O)cc3)CC2)ccc1OC`, the AC50 result is “inactive”.

Regarding `CC(=O)N1CC2(CC2)CC1c1ccccc1` (centres undefined), the AC50 entry is “inactive”.

With `COc1ccc(NC(=O)N2CCCC3(CCN(C(=O)c4cccc(F)c4)CC3)C2)cc1`, the AC50 result is “inactive”.

Take `Fc1ccc(NC(=S)NCCc2ccccc2)c(F)c1F`: the AC50 was 0.355 µM (active).

For `C=CCSc1nc2c(sc3nc(C)cc(C)c32)c(=O)[nH]1`, the AC50 was 6.31 µM (active).

Turning to `Cn1c(=O)c2c(nc(Cl)n2Cc2ccc(Cl)c(Cl)c2)n(C)c1=O`, the AC50 was 2 µM (active).

For `Cc1ccc(SCCNC(=O)c2ccccc2)cc1`, the AC50 is 6.31 µM (active).

For the molecule `Cc1ccccc1N1C(=O)c2cc(S(N)(=O)=O)c(Cl)cc2N[C@H]1C`, the activity, negative = inhibition was 5.2% [at 25.6 µM] (inactive).

On to `Cn1c(=S)c2[nH]c(SCCN3CCCC3)nc2n(C)c1=O`, for which the activity, negative = inhibition was 57% [at 11.4 µM] (inactive).

For the molecule `COC(=O)c1ccc(NC(=S)N2CCN(Cc3cccc(C)c3)CC2)cc1`, the AC50 was 4.47 µM (active).

Regarding `C[C@@H]1O[C@H](O[C@@H]2[C@@H](Oc3cc(O)c4c(c3)O[C@H](c3ccc(O)cc3)CC4=O)O[C@@H](CO)[C@@H](O)[C@H]2O)[C@@H](O)[C@H](O)[C@@H]1O`, the AC50 entry is “inactive”.

For the molecule `CCO/C([O-])=N/c1c[n+](N2CCOCC2)no1`, the AC50 result is “inactive”.

`Cc1cc(/C=N/n2cnnc2)c(C)n1-c1ccc(OCc2ccccc2F)cc1`: the AC50 is 2 µM (active).

With `O=C(N/C(=C/c1cccs1)c1nc2ccccc2[nH]1)c1ccccc1`, the AC50 result is “inactive”.

Turning to `NC[C@](O)(CS(=O)(=O)O)c1ccc(Cl)cc1`, the AC50 entry was “inactive”.

`CCNc1ncc2nc(-c3cc(F)cc(F)c3)c(=O)n(-c3ccc(OC)cc3)c2n1`: the AC50 entry was “inactive”.

Turning to `O=C(CSc1nc2ccccc2o1)N1c2ccccc2Sc2ccc(Cl)cc21`, the AC50 is 2.51 µM (active).

Regarding `OCCN(CO)CO`, the activity, negative = inhibition is 0.957% [at 11.4 µM] (inactive).

With `Cc1ccc2nc(NC(=O)CSCC(=O)OCC(=O)c3ccc(Br)cc3)sc2c1`, the AC50 is 8.91 µM (active).

Turning to `CCCNc1c(F)c(F)c2c(C)c3ccccc3nc2c1F`, the AC50 was 10 µM (active).

Regarding `CCOc1ccc(N(C(C)C(=O)N/N=C(\C)c2cccc(NC(=O)c3ccccc3)c2)S(C)(=O)=O)cc1` (centres undefined), the AC50 is 3.98 µM (active).

As for `CC(C)(C)c1cc(Br)c(O)c(CN(Cc2cc(C(C)(C)C)cc(Br)c2O)C2CCCCC2)c1`, the AC50 is 0.631 µM (active).

Take `O=C(C(NS(=O)(=O)c1cccs1)c1ccccc1)N1CCN(c2ccccc2)CC1` (centres undefined): the AC50 was 1.41 µM (active).

As for `O=C(c1ccccc1)c1ccc(OCCn2cnc3ccccc3c2=O)cc1`, the half-maximal activity concentration (AC50) was 1.58 µM (active).

As to `CCC(c1nnnn1CC1CCCO1)N(CCN1CCOCC1)Cc1cc2cc(C)ccc2[nH]c1=O` (centres undefined), the AC50 result was “inactive”.

Take `CC1(C)Oc2ccc(C#N)cc2[C@H](N2CCCC2=O)[C@H]1O`: the AC50 result is “inactive”.

`Cc1c(CCO)c(=O)n(-c2ccccc2)n1S(=O)(=O)c1c(Cl)cc(Cl)cc1Cl`: the AC50 was 2.82 µM (active).

As to `O=C(NCc1ccco1)c1ccccc1NS(=O)(=O)c1ccc(Br)s1`, the AC50 is 1.58 µM (active).

Consider `COc1cccc(/C(O)=C2/C(=O)C(=O)N(CCCN3CCOCC3)C2c2ccncc2)c1` (centres undefined), for which the AC50 result is “inactive”.

As to `Cc1cccc2sc(NC(=O)C3c4ccccc4Oc4ccccc43)nc12`, the AC50 was 2.51 µM (active).
